In ChEMBL document CHEMBL3988442, “University of Dundee, Small-Polar-MMV Screening Library” (2021):
Screen size: about 66,000 compounds; about 960 (1.5%) showed an effect of 50% or more. Many of the other results were omitted from the sample, so strong results are more common in it than they were.

System: Trypanosoma brucei
Assay: Trypanosoma brucei 72 hour study
Assay type: functional, organism-based
Design: scale not given: in the data most compounds retested in dose-response had high values

CN(Cc1ccccn1)C1COC2(CCN(Cc3cccnc3)CC2)C1 (stereo not given)
Percent Effect (30 µM, 30.03 µM): -2.463%

O=C(Nc1cccnc1)[C@@H]1CCO[C@@H]2CCN(Cc3cccnc3)C[C@@H]21.O=C(O)C(F)(F)F.O=C(O)C(F)(F)F.O=C(O)C(F)(F)F
Percent Effect (30 µM, 30.03 µM): -27.43%

O=C(NCCN1CCCCC1)c1nc(-c2ccc3cc[nH]c3c2)no1
Percent Effect (30 µM, 30.03 µM): 29.87%

COc1ccc2c(ccn2CCCN)c1.O=C(O)C(=O)O
Percent Effect (30 µM, 30.03 µM): 0.08661%

COCCN1CCC(CNC(=O)CCc2cc(F)ccc2F)C1 (stereo not given)
Percent Effect (30 µM, 30.03 µM): -4.617%

O=C(Nc1ccncc1)N(CCO)Cc1ccsc1
Percent Effect (30.3 µM, […]): 7.021%

CC(Nc1c(F)cc(C#N)cc1F)c1cccc(S(N)(=O)=O)c1 (stereo not given)
Percent Effect (30 µM, 30.03 µM): 39.53%

CCN(C)c1ncnc2c1CCN(C(=O)Cc1ccccn1)CC2.O=C(O)C(F)(F)F
Percent Effect (30 µM, 30.03 µM): -43.42%

Fc1ccc(-c2cnc(C3CCNCC3)cn2)cc1
Percent Effect (30.3 µM, […]): 58.37%

O=C(Nc1cccnc1)NC1CCN(c2ccccc2OC(F)F)C1 (stereo not given)
Percent Effect (30 µM, 30.03 µM): -24.57%

COCCN1CCC2(CCCN(Cc3ccoc3)C2)C1=O.O=C(O)C(F)(F)F (stereo not given)
Percent Effect (30.3 µM, […]): -22.78%

Cc1cc(C)n(CCCn2cncc2-c2ccc3c(c2)CC(C)N3C)n1.Cl (stereo not given)
Percent Effect (30.3 µM, […]): 83.42%

CCCc1ccc(N2CCN(Cc3nc4ccccc4n3C)CC2)cc1
Percent Effect (30 µM, 30.03 µM): 90.43%

Cc1nnc(N2CC[C@H](OCC3CC3)[C@@H](Cc3ccccc3)C2)s1.O=C(O)C(F)(F)F
Percent Effect (30 µM, 30.03 µM): -16.49%

CCCc1cc(=O)[nH]c(-n2nc(C3CC3)cc2N)n1
Percent Effect (30 µM, 30.03 µM): 78.26%

O=C(C[C@@H]1COC[C@H]2CN(C(=O)c3ccccn3)C[C@@H]12)N1CCCC1.O=C(O)C(F)(F)F
Percent Effect (30 µM, 30.03 µM): -14.99%

O=C(COC1CCCC1)N1C[C@@H]2COC[C@]2(COc2cccnc2)C1.O=C(O)C(F)(F)F
Percent Effect (30.3 µM, […]): -69.72%

O=C(NCc1cnn(-c2ccc(F)cc2F)c1)C1CCCO1 (stereo not given)
Percent Effect (30 µM, 30.03 µM): 6.462%

CC(C)CC(=O)N1CC(=O)c2sc(NC3CCCCC3)nc2C1
Percent Effect (30.3 µM, […]): -18.82%

CC1CN(C)c2ccccc2CN1CCn1cncn1 (stereo not given)
Percent Effect (30 µM, 30.03 µM): -41.9%

CCCOCCCNc1nccc(-c2cn(C)nc2C)n1
Percent Effect (30 µM, 30.03 µM): 60.81%

Cc1nc(-c2ncc(C(=O)NCCNc3ncccc3C)c(O)n2)cs1
Percent Effect (30 µM, 30.03 µM): -1.041%

CSc1ccc(-c2nc(CN3CCC(CN)C3)c(C)o2)cc1 (stereo not given)
Percent Effect (30 µM, 30.03 µM): 56.38%

CC(C)(C)SCC(=O)NCCc1csc(N2CCCC2)n1
Percent Effect (30 µM, 30.03 µM): -0.8864%

Cc1cc(NC(C)c2n[nH]c(C)n2)n2nc(C)c(C)c2n1 (stereo not given)
Percent Effect (30 µM, 30.03 µM): -65.68%

Cc1cccc(S(=O)(=O)N2CC[C@H]3CO[C@H](CN(C)C)[C@H]3C2)c1.O=C(O)C(F)(F)F
Percent Effect (30 µM, 30.03 µM): 25.11%

CNc1nc(C2CCCN2C(C)=O)nc2c1CN(CCO)CC2.O=CO (stereo not given)
Percent Effect (30.3 µM, […]): 20.17%

CCN1CCN2CCCN(S(=O)(=O)c3ccc(C)cc3C)C2C1=O (stereo not given)
Percent Effect (30.3 µM, […]): 8.732%

Cc1nnsc1C(=O)NCc1nn(C)c2c1CCCC2
Percent Effect (30 µM, 30.03 µM): 10.26%

Cc1n[nH]cc1CNC1(c2ccc(Br)cc2)CC1
Percent Effect (30.3 µM, […]): -166.2%

Cc1ccc(CNCc2cccc3cccnc23)c(OC2CCOC2)c1 (stereo not given)
Percent Effect (30 µM, 30.03 µM): 98.1%

CCn1cnnc1CN(C)Cc1nc(-c2cc(OC)ccc2F)oc1C
Percent Effect (30 µM, 30.03 µM): -24.61%

Cc1cc2c(=O)n3c(nc2s1)CCN(C(=O)c1nn(C)cc1Cl)CC3
Percent Effect (30.3 µM, […]): -11.28%

Cc1nccc(N[C@H]2CN(C(=O)CN3CCCC3=O)C[C@@H]2C(C)C)n1
Percent Effect (30 µM, 30.03 µM): -19.05%

O=C(CC1CC1)N1CCC2(CC1)CN(c1ncccn1)CCO2
Percent Effect (30 µM, 30.03 µM): 61.77%

Cc1nc(N(C)C)nc(C)c1NC(=O)c1ccccc1F
Percent Effect (30 µM, 30.03 µM): -23.68%

Cc1cccc(N2CCC3(CCCN(C(=O)c4cccnc4)C3)CC2)n1.O=C(O)C(F)(F)F.O=C(O)C(F)(F)F
Percent Effect (30 µM, 30.03 µM): -24.82%

COCCN1CCC2(CC1)CC(NC(=O)CC1CC1)c1ccccc1O2.O=C(O)C(F)(F)F (stereo not given)
Percent Effect (30.3 µM, […]): -15.57%

COc1cccc(CN2CCCCC2c2n[nH]cc2-c2cc(C)no2)c1.Cl (stereo not given)
Percent Effect (30.3 µM, […]): 52.03%

COc1c(C2CCCN2C(=O)c2ccc(O)nc2)c(C)nn1C (stereo not given)
Percent Effect (10 µM): -34.15%

COCCCN1CC2(CCN(C(=O)c3ncc(F)cc3F)CC2)CC1=O
Percent Effect (30 µM, 30.03 µM): -16.91%

Cl.O=C(NCc1ccc(F)cc1)N1CCN(CC(O)C2CC2)CC1 (stereo not given)
Percent Effect (30.3 µM, […]): 2.371%

Cc1nc[nH]c1CN1CCc2nc3scc(C)c3c(=O)n2CC1.Cl
Percent Effect (30.3 µM, […]): -39.02%

Fc1cccc(Oc2nccnc2C2CCN(C3CCOCC3)CC2)c1
Percent Effect (30.3 µM, […]): -17.84%

CCn1nc(C)c(CN(CCCOC)Cc2ccccn2)c1C.O=C(O)CC(O)(CC(=O)O)C(=O)O
Percent Effect (30.3 µM, […]): -0.7195%

Cn1cc(CN2CCC3(CC2)NC(=O)CC3c2ccncc2)cn1.O=C(O)C(F)(F)F.O=C(O)C(F)(F)F (stereo not given)
Percent Effect (30 µM, 30.03 µM): 47.38%

COc1ccc(S(=O)(=O)N2CCOC(Cn3ccnc3)C2)cc1.Cc1ccc(S(=O)(=O)O)cc1 (stereo not given)
Percent Effect (30.3 µM, […]): -20.84%

CN(CCNC(=O)c1cnc(-c2ccncc2)nc1)S(C)(=O)=O
Percent Effect (30 µM, 30.03 µM): 61.08%

CN(CCNC(=O)c1cnc(-c2ccccc2)nc1)S(C)(=O)=O
Percent Effect (30 µM, 30.03 µM): 23.88%

CCc1ncc(C(=O)NCCN(C)S(C)(=O)=O)cn1
Percent Effect (30 µM, 30.03 µM): 1.892%

CN(C)C(=O)NCc1cc(=O)n2c(n1)CN(Cc1ccoc1)CCC2.O=C(O)C(F)(F)F
Percent Effect (30 µM, 30.03 µM): -46.36%

Cc1nc(CN(C)C2CCN(CCn3cc(C#N)cn3)C2)no1 (stereo not given)
Percent Effect (30.3 µM, […]): -2.287%

Cc1cccc(OCCC(=O)N(C)CC(C)C#N)c1C (stereo not given)
Percent Effect (30 µM, 30.03 µM): 9.501%

Cc1cccc(OCCC(=O)N(C)CCNS(C)(=O)=O)c1C
Percent Effect (30 µM, 30.03 µM): 57.14%

Cc1cccc(OCCC(=O)N(C)CCC#N)c1C
Percent Effect (30 µM, 30.03 µM): 43.96%

Cc1ccc(-n2cccn2)cc1S(=O)(=O)N1C[C@@H]2CC[C@H](C1)N(C)C2
Percent Effect (30 µM, 30.03 µM): 75.01%

Cc1ccc(-n2cccn2)cc1S(=O)(=O)N1C[C@H](C2CC2)[C@@H](N)C1
Percent Effect (30 µM, 30.03 µM): 17.94%

COc1ccc(-n2cccn2)cc1S(=O)(=O)N1C[C@H](C2CC2)[C@@H](N)C1
Percent Effect (30 µM, 30.03 µM): 27.88%

COc1ccc(N2Cc3nc(=O)n(C(C)C)n3C2=O)cc1
Percent Effect (30 µM, 30.03 µM): -34%

CCN1CC2(CC1=O)CN(Cc1ccncc1)CCN(C(=O)C(C)C)C2.O=C(O)C(F)(F)F.O=C(O)C(F)(F)F (stereo not given)
Percent Effect (30 µM, 30.03 µM): -22.83%

O=C(NCc1nnc2n1CCC2)N1CCC2(CCCCC2)CC1
Percent Effect (30.3 µM, […]): -3.097%

O=C(NCCc1nnc2n1CCCCC2)N1CCC2(CCCC2)CC1
Percent Effect (30.3 µM, […]): 99.8%

O=C(NCCc1nnc2n1CCC2)N1CCC2(CCCCC2)C1
Percent Effect (30.3 µM, […]): -13.71%

O=C(C1CCOCC1)N1CCc2ncc(CN3CCCC3)n2CC1.O=C(O)C(F)(F)F
Percent Effect (30.3 µM, […]): -192.2%

CNC(=O)C(CC(C)C)NC(=O)c1cccc(-c2n[nH]c(C)n2)c1 (stereo not given)
Percent Effect (30.3 µM, […]): -198.3%

COc1cccc(-c2nc(C)c(C(=O)N[C@@H](CC(C)C)C(=O)O)s2)c1
Percent Effect (30 µM, 30.03 µM): -38.77%

CNC(=O)C(CC(C)C)NC(=O)c1cccc(-c2nc(C)cs2)c1 (stereo not given)
Percent Effect (30.3 µM, […]): 71.45%

NC(=O)NCC(=O)N1C[C@H]2CC[C@@H]1CN(Cc1cscn1)C2
Percent Effect (30 µM, 30.03 µM): -50.24%

CN(C)[C@@H]1CCN(CC2CC2)[C@H]1Cc1cnn(C)c1.O=C(O)C(F)(F)F.O=C(O)C(F)(F)F
Percent Effect (30.3 µM, […]): -399.8%

COc1ccc2[nH]cc(-c3ccnc(N4CCC(C)CC4)n3)c2c1
Percent Effect (30.3 µM, […]): 23.49%

COc1ccc2[nH]cc(-c3ccnc(NC4CCCC4)n3)c2c1
Percent Effect (30.3 µM, […]): 82.65%

O=c1[nH]c(-c2ccncc2)ncc1-c1ccnc(NC2CCCCC2)n1
Percent Effect (30.3 µM, […]): -18.66%

COCCN1CCC2(CCC(=O)N2Cc2csc(C)n2)CC1.O=C(O)C(F)(F)F.O=C(O)C(F)(F)F
Percent Effect (30.3 µM, […]): -13.8%

CC(=O)N1[C@@H](C(=O)NCC2CC2)C[C@@H]2CN(Cc3nccs3)C[C@@H]21.O=C(O)C(F)(F)F
Percent Effect (30.3 µM, […]): -16.07%

Cc1ccc(C(=O)N(CCC#N)Cc2ccccn2)cc1C
Percent Effect (30 µM, 30.03 µM): 52.21%

COc1cc(C(=O)N(CCC#N)Cc2ccccn2)cc(OC)c1C
Percent Effect (30 µM, 30.03 µM): 4.832%

COc1cc(C(=O)N(CCC#N)Cc2ccccn2)ccc1C
Percent Effect (30 µM, 30.03 µM): 33.36%

Cc1cnn(C2CCCN(C(=O)c3ccc(-n4cccn4)nc3)C2)c1 (stereo not given)
Percent Effect (30.3 µM, […]): -2.436% | Percent Effect (10 mM, 10 mM as filed; unlikely as a test dose): -29.12%

O=C(O)C(F)(F)F.O=C1CCCN1Cc1nnn2c1CN(c1cccnc1)CCC2
Percent Effect (30.3 µM, […]): -14.81%

Cc1ccc(CN2Cc3c(C(=O)N4CCCC4)nn(C)c3C2)s1.O=C(O)C(F)(F)F
Percent Effect (30 µM, 30.03 µM): -54.81%

CN(C)Cc1nnn2c1CN(Cc1cccnc1)CCC2.O=C(O)C(F)(F)F.O=C(O)C(F)(F)F.O=C(O)C(F)(F)F
Percent Effect (30 µM, 30.03 µM): -10.93%

Cc1cc(C)n(-c2ccccc2NC(=O)NCCCN(C)S(C)(=O)=O)n1
Percent Effect (30 µM, 30.03 µM): -25.36%

Cc1nn(-c2ncnc3[nH]cnc23)c2c1C(C(C)C)CC(=O)N2 (stereo not given)
Percent Effect (30 µM, 30.03 µM): 16.15%

Cc1nn(-c2ncnc3[nH]cnc23)c2c1C(CC(C)C)CC(=O)N2 (stereo not given)
Percent Effect (30 µM, 30.03 µM): 53.52%

CC(C)CC1SCC(=O)Nc2c1cnn2C(C)C (stereo not given)
Percent Effect (30 µM, 30.03 µM): 38.7%

Cc1nn(-c2ncnc3[nH]cnc23)c2c1C(C(C)(C)C)CC(=O)N2 (stereo not given)
Percent Effect (30 µM, 30.03 µM): 101.7%

Cc1ccc(-n2nc(C)c3c2NC(=O)CC3c2cnc(N)s2)cc1 (stereo not given)
Percent Effect (30.3 µM, […]): 2.745%

Cc1nn(-c2ccccc2)c2c1C(c1ccc(C(=O)O)cc1)CC(=O)N2 (stereo not given)
Percent Effect (30 µM, 30.03 µM): 16.38%

CC[C@@H](CO)Nc1cc(-c2cn[nH]c2)ncn1
Percent Effect (30.3 µM, […]): -17.33%
